# NS1 inh: influenza NS1 inhibition. Potency, µM (highest dose often 46.1 µM), without a hit: at the highest dose activity, positive = more growth. actives 0.4% (n = 270,000). AID 2326; calls by dose curve; further: actives are rising curves; nearly all actives have a fitted effect of over 50% in size
#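 Compounds were scored for reversing the slow growth caused by influenza A NS1 in S. cerevisiae, measured by optical density at 600 nm. Assay medium contained 2% galactose at pH 6.0; NS1-free yeast of the same strain were the positive control.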
# Pf growth 96h: inhibits malaria parasite growth, 96 h | AID 504834 | actives 6.9% (n = 320,000) | Potency, µM (top dose mostly 28.7 µM), for inactives: at the top dose activity change, negative = inhibition, hits mostly inhibitors | P. falciparum luciferase reporter growth, 96 h; further: on the % scale 0 is the no-effect control and ±100 the full control effect
#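 Luminescence readout: decreased luciferase signal marks inhibited growth of reporter-expressing P. falciparum in infected red cells (2% hematocrit, 0.05% parasitemia final), exposed to compound two generations (96 h, 37 C, 5% CO2).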
# VACV mCherry inh: vaccinia inhibition (mCherry reporter); Potency, µM (series often up to 36.5 µM), inactives show at the top dose activity change, negative = inhibition, most hits filed as inhibitors; actives 0.63% (n = 310,000); Vaccinia virus mCherry reporter infection, fluorescence; calls by dose curve; tested in A549 cells; further: on the % scale 0 is the no-effect control and ±100 the full control effect; nearly all actives have a fitted effect of over 35% in size
# HCV inh: HCV inhibition | AID 651820 | Huh7.5.1 HCVcc-Cre infection, luciferase reporter, 44 h | actives 3.4% (n = 340,000) | Potency, µM (doses to about 41.8 µM), for the others: at the highest dose activity change, negative = inhibition, most hits filed as inhibitors; further: on the % scale 0 is the no-effect control and ±100 the full control effect
#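 Antiviral activity was scored by luciferase reporter output from cells infected with HCVcc-Cre (~0.5 moi) in presence of compound, 44 h infection period, cells seeded 1,000/well 4 h prior.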
# Vaccinia Venus: vaccinia inhibition (Venus reporter). Vaccinia virus Venus reporter expression, fluorescence. Potency, µM (doses to about 36.5 µM), for inactives: at the top dose activity change, negative = inhibition, hits mostly inhibitors. AID 720580. actives 0.46% (n = 330,000); calls by dose curve; tested in A549 cells; further: on the % scale 0 is the no-effect control and ±100 the full control effect; nearly all actives have a fitted effect of over 30% in size
# Pf growth 48h: inhibits P. falciparum growth in the first generation, 48 h; P. falciparum luciferase growth in erythrocytes, 48 h; Potency, µM (highest dose often 28.7 µM), for inactives: at the top dose activity change, negative = inhibition, actives largely listed as inhibitors; actives 5.9% (n = 310,000); AID 504832; further: on the % scale 0 is the no-effect control and ±100 the full control effect
#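 Parasite viability was followed by luminescence of a genomically integrated firefly luciferase. Cultures held 0.1% parasitemia at 2% hematocrit (final), incubated under 5% CO2 at 37 C.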
# An asterisk follows results filed as active; i = inactive; ? = inconclusive; / = not tested or not shown; [ ] = dose if it differs, or a comment. Most compounds without a hit are left out; they make up all but 11% or so of the library. Unless noted, the call rests on the fitted dose curve; in most records, active means well fitted inhibition curve with a large enough effect; inconclusive means small, poorly fitted or top-dose-only effect, or another doubt; inactive means no such curve, though single readings can be large or run the other way. Potency means the concentration at half of the fitted maximal effect.
SMILES,NS1 inh,Pf growth 96h,VACV mCherry inh,HCV inh,Vaccinia Venus,Pf growth 48h
CC1CCCN(C(C(=O)Nc2ccc3c(c2)OCCO3)c2ccccc2)C1 (configuration not stated),-8.2%,?,-10.4%,-3.8%,-4.5%,37.2%
CCOC(=O)C1=C(C)NC(C)=C(C(=O)OCC)C1C(=O)OCC(=O)NCCc1ccccc1,/,/,-2.7%,?,-12.8%,/
NCCCNC(=O)Cn1c(=O)c2c3c(sc2n(Cc2ccccc2)c1=O)CCCC3,2.7%,?,-2.7%,-8.8%,-20.2%,?
COc1ccc2c(c1)CCC1=C2NC(=S)NC1c1ccc(N(C)C)cc1 (configuration not stated),13.8%,?,?,11.2µM*,-27.9%,?
COc1ccccc1N1CCN(Cc2ccc(O)c3ncccc23)CC1,-53.1%,/,/,3.55µM*,/,2.62µM*
COc1ccc(-c2cn3cccnc3n2)cc1NC(=O)c1cccs1,2.7%,11.7µM*,?,1.0%,-21.5%,2.8%
CC1CCCN(C(=O)Cn2cnc3c2c(=O)n(C)c(=O)n3C)C1 (configuration not stated),4.2%,22.6%,0.6%,4.6%,3.1%,/
O=C(NCCOc1ccc(Cl)cc1)c1ccc2ccccc2n1,-46.7%,298.5%,-10.9%,5.5%,-10.6%,17.9%
C/C(=N\NC(=O)c1ccc(-c2ccccc2)cc1)c1cccc(N)c1,5.1%,1.0%,-0.4%,?,-13.0%,0.8%
CCN(c1ccccc1)S(=O)(=O)c1ccc(NC(=O)c2cc(=O)c3cc(C)c(C)cc3o2)cc1,/,/,-4.9%,/,-6.4%,/
CCCn1c(SCC(=O)N2CCc3ccccc3C2)nc2c1c(=O)n(C)c(=O)n2C,-6.9%,-1.1%,/,4.7%,/,-21.9%
Cc1ccc(NC(=O)C(Nc2ccccc2)c2ccccc2)cc1 (configuration not stated),-37.0%,?,-8.7%,8.2%,-10.0%,-4.8%
COc1ccc(CC(=O)N2CCN=C2SCc2cccc([N+](=O)[O-])c2)cc1,/,?,-16.6%,-26.5%,-20.9%,10.4µM*
COC(/C(=N/O)c1ccc(Cl)cc1)c1ccccc1 (configuration not stated),-37.5%,2.33µM*,?,-12.6%,?,2.08µM*
COc1ccc(C(c2nnnn2C(C)(C)C)N2CCN(c3nc4ccccc4s3)CC2)cc1OC (configuration not stated),0.8%,?,-9.9%,8.2%,-8.5%,5.22µM*
O=C1CC(NCCN2CCOCC2)C(=O)N1Cc1ccc(N2CCCC2=O)cc1 (configuration not stated),-9.1%,4.15µM*,-9.5%,-8.2%,-8.0%,4.7%
COc1cc(C(CC(=O)N2CCOCC2)c2c(OC)cc(OC)c3ccc(=O)oc23)cc(OC)c1OC (configuration not stated),-1.8%,?,3.4%,?,-9.2%,?
COc1ccccc1NC(=O)N1CCc2[nH]c3ccc(F)cc3c2C1,-17.3%,?,/,10µM*,?,-22.7%
NC(N)=N/N=C/c1ccccc1,2.8%,-46.8%,-11.0%,7.2%,-11.9%,/
CCCn1c(=O)c2sccc2n2c(CCCC(=O)NCc3ccco3)nnc12,-4.2%,14.7µM*,-8.3%,5.6%,-1.0%,?
C[C@]12c3[nH]c4cc(-c5ccco5)ccc4c3CCN1C(=O)[C@@H](CC(=O)NCCN1CCOCC1)C[C@@H]2C(=O)N1CCOCC1,/,/,i,-13.7%[8.37 µM],-10.3%,/
CC(=O)Oc1ccc2ccccc2c1C(NC(=O)Cc1ccccc1)c1ccccc1 (configuration not stated),2.3%,?,-35.1%,?,?,4.15µM*
COc1cc(C(=O)N2CCCN(c3nc4cc(C)ccc4cc3C#N)CC2)cc(OC)c1OC,-5.6%,/,/,?,/,8.28µM*
COc1ccc(-c2nnc(NC(=O)c3ccc(S(=O)(=O)N4COCC4(C)C)cc3)o2)cc1,-17.6%,-4.6%,-24.9%,?,?,11.7µM*
CC(=O)n1c2ccccc2c2nc3ccccc3nc21,5.0%,2.62µM*,/,-0.9%,/,44.3%
SMILES,NS1 inh,Pf growth 96h,VACV mCherry inh,HCV inh,Vaccinia Venus,Pf growth 48h
CCOC(=O)C1CCC(CN(Cc2ccc(OC)cc2)S(=O)(=O)c2ccc(C)cc2)CC1 (configuration not stated),/,/,1.0%,/,2.8%,/
Cc1ccc2c(c1)N(CC(=O)c1cccc(Cl)c1)C(=O)C(C)O2 (configuration not stated),7.0%,4.15µM*,-7.5%,?,-0.6%,?
COCCNC(=O)CCc1c(C)nc2c(-c3ccc(F)cc3)c(C)nn2c1C,-2.7%,13.1µM*,-5.7%,-10.2%,-2.5%,/
COc1ccc(C)cc1NC(=O)c1nnn(Cc2cccc(C(F)(F)F)c2)c1N,/,13.1µM*,i,?,-7.4%,-2.2%
COC(=O)[C@@]1(C)[C@H]2C(=O)N(Cc3ccccc3)C(=O)[C@H]2[C@H]2CN(C)C(=NC3CCCCC3)N21,/,/,-25.8%,0.562µM*,-15.1%,/
COc1ccc2c(c1)CCc1c(C(=O)N3CCOCC3)noc1-2,-6.0%,/,/,-7.8%,/,126.7%
CN(C)CCCNC(=O)C[C@H]1C[C@H](C(=O)N2CCCCC2)[C@@]2(C)c3[nH]c4cc(-c5ccco5)ccc4c3CCN2C1=O,/,/,?,?,-14.4%,/
CC/C=C/C(=O)N1CC2(CC(c3cccc(NC(=O)COc4ccc(Cl)cc4)c3)=NO2)C[C@H]1C(N)=O (some centres not stated),2.0%,4.65µM*,?,-28.1%,?,10.4µM*
CCN(C(=O)CN1C(=O)S/C(=C\C=C\c2ccccc2)C1=O)C1CCS(=O)(=O)C1 (configuration not stated),6.4%,4.15µM*,/,8.3%,/,7.38µM*
Clc1cccc(Cl)c1CSc1nnc(-c2ccncc2)s1,-1.3%,2.08µM*,i[7.34 µM],?,-5.9%[7.34 µM],2.62µM*
CC(C)(C)c1ccc(NC(=O)NC2CCCc3ccccc32)cc1 (configuration not stated),1.8%,?,/,?,/,?
COc1ccc(C(CNc2ccc(S(=O)(=O)N3CCN(C)CC3)cc2[N+](=O)[O-])N(C)C)cc1 (configuration not stated),/,11.3%,-14.9%,10µM*,-9.2%,0.5%
Cn1c2c(c(=O)n(C)c1=O)C(c1ccc(C(F)(F)F)cc1)CC(=O)N2 (configuration not stated),/,/,-22.5%,-8.7%,-14.2%,/
CCOC(=O)N1CCN(C(=O)/C(=C/c2cccc3ccccc23)NC(=O)c2ccc(OC)cc2)CC1,8.2%,9.28µM*,/,?,/,13.1µM*
COCCOC(=O)c1c(NC(=O)CN2c3ccccc3CC2C)sc(C(N)=O)c1C (configuration not stated),6.3%,?,-21.0%,?,-10.4%,11.7µM*
O=c1[nH]cccc1-c1nc2ccccc2[nH]1,2.3%,100.4%,-10.6%,2.7%,-7.9%,-23.0%[0.00184 µM]
Cc1ccc(C(=O)c2ccccc2C(=O)OCC(=O)N2CC(C)CC(C)C2)cc1 (configuration not stated),/,7.38µM*,/,13.3%,/,7.38µM*
CN(C)CC(=O)N1c2ccccc2CCc2ccc(NC(=O)c3ccc(N)cc3)cc21,14.8%,65.2%,/,?,-5.4%,5.86µM*
COc1ccc(NC(=O)CSCC(=O)N2c3ccccc3CCc3ccccc32)cc1,2.3%,?,-9.2%,2.4%,-21.9%,?
C/C(=N\NC(=O)c1ccccc1[N+](=O)[O-])c1ccc(Br)s1,0.7%,58.9%,i,-9.2%,8.6%,-1.6%
CCC(=O)Nc1cccc(C2=NOC3(C2)C[C@@H](C(N)=O)N(C(=O)C(c2ccccc2)c2ccccc2)C3)c1 (some centres not stated),-29.4%,?,i,?,-19.6%,25.0%

# High-throughput results as filed in PubChem.
